Values joined by “and” are separate entries in the source; they are usually repeats but may differ in a detail not shown here. Equal values may be shown once.
Each molecule was assayed against Concanavalin-A (Canavalia ensiformis) (UniProt P02866) (assay: compounds binding concanavalin A lectin – biochemical, small-molecule microarray, Alexa647 label, 635 nm, artefact control for SMM control protein annotation, primary screen (AID 1127;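 further: z combines 667 nm emission intensity with signal-to-noise across three replicate slides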)). Settings: ConA-A647 binding fluorescence, higher = more signal.
Sequence of Concanavalin-A (Canavalia ensiformis) (P02866 whole entry, looked up): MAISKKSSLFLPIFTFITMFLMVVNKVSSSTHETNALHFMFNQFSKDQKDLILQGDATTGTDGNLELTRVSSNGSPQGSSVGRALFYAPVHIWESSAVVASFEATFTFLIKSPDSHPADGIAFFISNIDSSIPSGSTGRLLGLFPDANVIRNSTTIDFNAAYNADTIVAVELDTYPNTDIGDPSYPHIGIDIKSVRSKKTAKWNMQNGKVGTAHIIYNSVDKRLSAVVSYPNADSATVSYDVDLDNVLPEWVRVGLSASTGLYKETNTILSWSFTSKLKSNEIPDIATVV
Molecule `CC(C)=NOC[C@@H](O)COCc1ccco1` has a composite z-score of -0.703.
In the case of `COC(=O)C1=C(C)N(Cc2ccccc2)C2=C(C(C)=O)C[C@@](O)(C(=O)OC)C(=O)N2[C@@H]1c1ccccc1`, the composite z-score was -0.0847 and -0.495.
In the case of `COC(=O)[C@@]1(Cc2ccc(OC)cc2)[C@H]2c3cc(C(=O)N(C)C)n(Cc4ccc(O)c(OC)c4)c3C[C@H]2CN1C(=O)c1ccccc1`, the composite z-score was 0.311 and 0.836.
In the case of `C=CC[C@H](O)c1ccc(OCCO)cc1`, the composite z-score was -1.3 and -1.2.
With `CC(C)=NO[C@@H](C)c1cc(-c2c(C)cc(C)cc2C)no1` the composite z-score was 0.154.
With `C[N+](C)(C)CCCCNC(=O)[C@H]1C[C@H]2C(=O)N[C@@H](CCCC[N+](C)(C)C)C(=O)N2[C@H]1c1ccc(O)cc1` the composite z-score was 1.16 and -0.33.
In the case of `C[C@@]1([C@@H](NC(=O)Cc2ccccc2)c2ccc(-c3ccccc3)cc2)C[C@H]1C1CCCCC1`, the composite z-score was 0.956 and 0.166 and 1.12.
Work on `CCN1C(=O)[C@H]2[C@H]3[C@H](O)[C@H](O)CC(=NOC)[C@@H]3CC[C@H]2C1=O` yielded a composite z-score of -0.0569.
`O=C1NC(=O)C2C1C=CC(C(O)c1ccc([N+](=O)[O-])cc1)N2Nc1ccc(Cl)cc1Cl` (centres undefined) was tested, and the composite z-score was 0.738 and 0.461.
For `C=C[C@H](C)[C@@H](O)c1ccc(OCCO)cc1`, the composite z-score was -1.1 and -0.494.
For `CC(C)CON=C1C[C@@H](O)[C@@H](O)[C@@H]2[C@@H]3C(=O)N(c4cccc(Oc5ccccc5)c4)C(=O)[C@@H]3CC[C@H]12`, the composite z-score was 0.882.
In the case of `CO[C@H]1COC(=O)CC=C[C@@H](C)COC(=O)[C@H](CCSC)NC(=O)CC=C[C@@H]1C`, the composite z-score was -0.773 and -2.15.
`C=C[C@@H](OC)[C@H](O)c1ccc(OCCO)cc1` was tested, and the composite z-score was -1.26 and -1.04.
`CCOC(=O)c1ccc(NC(=O)O[C@H]2[C@H](OC(=O)Nc3ccccc3)[C@@H](OC(=O)Nc3ccccc3)[C@@H](OC)O[C@@H]2CO)cc1` was tested, and the composite z-score was 1.23 and 1.17.

From PubChem BioAssay
